# 3CLpro inhibitor: SARS-CoV 3CLpro protease inhibition; 0.14% of 290,000 active; P0C6X7; inhibition, % at 6 µM; recombinant SARS-CoV 3CLpro, quenched FRET peptide cleavage; in the data active = inhibition above about 12%
# PrPC TRFRET: cell surface PrPC inhibition, primary TR-FRET screen. P04156. TR-FRET read-out. inhibition, % at 13.8 µM. 0.43% of 370,000 active; in the data active = inhibition above about 24%; also: 0% = median of the test wells and 100% = reference compound wells
# FBA Mtb inh: inhibitors of M. tuberculosis fructose-bisphosphate aldolase; 2.3% of 360,000 active; AID 588726; inhibition, % at 1 µM; purified M. tuberculosis FBA, fluorescence read-out;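 also: 0% = vehicle and 100% = reference inhibitor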
# Target sequence (P9WQA3 whole entry, looked up): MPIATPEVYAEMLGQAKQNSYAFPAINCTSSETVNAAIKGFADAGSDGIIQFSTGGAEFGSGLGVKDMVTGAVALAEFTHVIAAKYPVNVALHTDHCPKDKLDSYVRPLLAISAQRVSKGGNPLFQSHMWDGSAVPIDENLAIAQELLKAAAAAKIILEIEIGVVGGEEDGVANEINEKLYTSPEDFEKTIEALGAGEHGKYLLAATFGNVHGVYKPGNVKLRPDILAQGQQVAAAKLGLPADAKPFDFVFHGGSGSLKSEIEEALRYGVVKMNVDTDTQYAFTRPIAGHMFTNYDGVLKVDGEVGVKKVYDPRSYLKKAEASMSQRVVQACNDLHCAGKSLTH
# Vc quorum ag: inducers of Vibrio cholerae quorum light production without autoinducers | V. cholerae BH1578 lux reporter, luminescence, 6 h | activation, % at 18.7 µM | 0.16% of 350,000 active | AID 588436; in the data active = activation mostly above about 9.7%, no sharp cut-off
# GDH-TPI counter-1: counter-screen for M. tuberculosis FBA inhibitors: GDH-TPI coupled enzymes | GDH-TPI coupled enzyme counterscreen, NADH absorbance | inhibition, % at 4.8 µM | 1.2% of 360,000 active; in the data active = inhibition above about 30%;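 also: 0% = DMSO wells and 100% = wells lacking the enzyme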
# Mtb FBA confirm: confirmation of M. tuberculosis fructose-bisphosphate aldolase inhibitors; inhibition, % at 1 µM; shares compounds with FBA Mtb inh; purified M. tuberculosis FBA, fluorescence read-out; 78% of 5,600 active;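 also: 0% = vehicle wells and 100% = reference inhibitor wells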
# GDH-TPI counter-2: inhibits GDH-TPI coupling enzymes, flagging Mtb FBA hits. shares compounds with FBA Mtb inh. GDH-TPI coupled enzyme counterscreen, fluorescence. inhibition, % at 1 µM. 81% of 5,600 active; in the data active = inhibition above about 10%
# Active calls of the source: *; i = inactive; . = not tested or not shown; + = active, no number. Most compounds without a hit are left out; they make up all but 3.9% or so of the library. Rule as the data show it, unless noted: active = inhibition above about 27%; inactive = the rest.
SMILES,3CLpro inhibitor,PrPC TRFRET,FBA Mtb inh,Vc quorum ag,GDH-TPI counter-1,Mtb FBA confirm,GDH-TPI counter-2
COC(=O)c1oc2nc(C)cc(C)c2c1N,0,-3,69*,0,16,47*,40*
CN[C@@H](C)C(=O)NC[C@H]1O[C@@H](n2cnc3c(N)ncnc32)[C@H](O)[C@@H]1O,.,0,-2,-4,3,.,.
O=C1C=C(OCCF)CC(c2cccc([N+](=O)[O-])c2)O1 (centres undefined),.,-33,.,.,.,.,.
COC(=O)COc1cc(C)cc2oc(=O)c(CC(=O)OC)c(C)c12,-2,0,93*,i,9,84*,66*
CN1CCN(CCCNC(=O)c2cc3c(-c4ccc(Cl)cc4)nn(C)c3s2)CC1,-4,-10,28*,0,13,62*,57*
O=C(OCC(=O)N1CCOCC1)c1ccccc1O,-4,-5,0,0,-5,.,.
Cc1ccc(CNC(=O)COC(=O)CCCOc2ccc(Cl)cc2Cl)cc1,0,7,0,i,0,.,.
CCOC(=O)CSc1n[nH]c(NC(C)=O)n1,-7,-6,-3,-1,-1,.,.
CCS(=O)(=O)Nc1ccc2c(c1)C(=O)N(C)[C@@H]1CC[C@H](CC(=O)N[C@@H]3CCN(Cc4ccccc4)C3)O[C@H]1CO2,.,-6,.,.,.,.,.
CNC(=O)c1cc2cc(OC)ccc2oc1=N,-6,-3,54*,0,6,28*,16*
CCN(C(=O)CCc1cn(CC)c2ccccc12)c1ccc(Oc2cccnc2)cc1,.,5,.,.,.,.,.
Cc1cccc(N=C2NC(=O)/C(=C/c3cccnc3)S2)c1C,-3,6,-1,0,21,.,.
O=c1nc2cccc3c2=c(/c1=C(\O)c1ccccc1)c1ccccc1c3=O,8,-4,29*,1,17,-4,-6
O=S(=O)(Nc1nc2cc3c(cc2nc1Cl)OCCO3)c1ccccc1,3,-3,48*,0,3,61*,37*
Cc1cc(N2CCOCC2)nc2ccc(NC(=O)CCC(=O)N3CCN(c4cccc(C(F)(F)F)c4)CC3)cc12,5,-11,35*,i,11,54*,40*
COc1ccc(CCNCc2cc(C)n(-c3ccc(OC)cc3)c2C)cc1,1,-7,7,0,-1,.,.
CC(=O)N1CCC2(CC1)CC(=O)c1cc(OCC(=O)N3CCCC3)ccc1O2,-3,-8,60*,-1,9,48*,45*
CCOc1c2ccc(C(=O)NC3CCCc4ccccc43)cc2nn1C (centres undefined),3,-4,59*,0,5,30*,22*
O=C(CSc1nc(-c2cccs2)cc(C(F)(F)F)n1)NCCCN1CCOCC1,1,-6,0,-1,10,.,.
COc1cccc(Oc2cnc(N)nc2-c2ccc(OC)cc2O)c1,4,1,-2,2,9,.,.
CC1=C(C(=O)OCC2CCCO2)C(c2ccncc2)C2=C(CC(C)(C)CC2=O)N1 (centres undefined),0,-9,38*,-1,-1,59*,58*
CC(C)(C)c1nc(SCC(=O)NC2CCCC2)c2ccccc2n1,-3,23,6,0,0,.,.
COc1ccc(Cl)cc1C(=O)OCC(=O)c1c(N)n(C)c(=O)n(C)c1=O,.,0,2,-1,-12,.,.
CCN(CC)C(=O)c1ccc2nc([C@H]3C[C@H](O)[C@@H](CO)O3)[nH]c2c1,.,-3,-2,0,0,.,.
Nc1ccccc1C(=O)NCCCN1CCOCC1,3,-5,67*,-2,9,76*,76*
SMILES,3CLpro inhibitor,PrPC TRFRET,FBA Mtb inh,Vc quorum ag,GDH-TPI counter-1,Mtb FBA confirm,GDH-TPI counter-2
COc1ccc2oc(C(=O)OCC(=O)NC(C)c3ccccc3)c(C)c2c1 (centres undefined),-4,0,39*,i,-1,127*,85*
Cc1oc2c(CN3CCOCC3)c(O)ccc2c(=O)c1-c1ccc(Br)cc1,-2,-2,68*,.,10,4,-4
CCOc1ccc(-c2cc(C(=O)NCCCN3CCCC3)c3ccccc3n2)cc1,-3,-10,28*,0,21,12,16*
C=CCNc1oc(Cc2cccc3ccccc23)nc1C#N,-1,3,3,0,6,.,.
CCC1CN(C(=O)NCc2cccc(OC)c2)c2ccccc2O1 (centres undefined),0,-3,68*,i,3,0,-6
CN(C)C(=O)CSc1ncnc2scc(-c3ccccc3)c12,2,5,0,-1,-4,.,.
Cc1c(NC(=O)C(C)C)cccc1-c1nc2ncccc2o1,-1,-2,29*,-2,9,-7,-8
O=C(Nc1nc2ccccc2n1Cc1ccc(Cl)cc1)c1ccco1,4,6,3,i,22,.,.
CCOC(=O)c1sc2nc(C(C)C)c3c(c2c1N)CCC3,2,-3,29*,0,4,96*,82*
Oc1cc2ccccc2cc1-c1n[nH]c(=S)o1,3,-4,6,i,18,.,.
Cc1nc2c(-c3ccccc3)c(C)[nH]n2c(=O)c1Cc1ccccc1,1,12,24,0,5,.,.
NS(=O)(=O)c1cnccc1NCCc1ccccc1,.,3,1,1,-1,.,.
O=C(OCC(=O)N1CCN(C(=O)c2ccco2)CC1)c1cncc(Br)c1,.,0,-3,-1,-3,.,.
C[C@]12c3[nH]c4cc(-c5ccco5)ccc4c3CCN1C(=O)[C@@H](CC(=O)NCc1ccco1)C[C@@H]2C(=O)N1CCOCC1,.,-13,31*,-1,7,174*,148*
Cc1ccc(Sc2ccc(S(=O)(=O)Nc3ccc(CC(=O)O)cc3)cc2)cc1C,.,4,-1,i,6,.,.
COc1ccc2c(c1)C(=O)CC(O)(C(F)F)O2 (centres undefined),-1,-9,31*,i,4,72*,53*
CC(C)(C)OC(=O)NCc1n[nH]c(=S)n1C1CC1,1,-7,1,i,0,.,.
O=C(NCCCCO)c1ccc2c3c(cccc13)CC2,0,-1,64*,0,7,-2,-3
CCOC(=O)N1CCC(NC(=O)C2CCN(c3ccc(N4CCOCC4)nn3)CC2)CC1,-1,.,31*,i,13,123*,107*
O=C(CNc1cc(S(=O)(=O)N2CCCC2)ccc1OCC(F)(F)F)Nc1ccc(SC(F)F)cc1,2,17,-1,-1,0,.,.
CCOP(=O)(OCC)c1nc(-c2ccc(F)cc2)oc1NCc1ccccc1,1,3,77*,0,3,46*,29*
